“And” between values parts separate entries of the source, which are not always exact repeats. Equal values may be shown once. Inconclusive results are not listed. The source made the active and inactive calls. Calls come from the whole dose curve; as a rule, active = well fitted curve in the direction sought with a large enough effect; inconclusive = small, poorly fitted or top-dose-only effect, or another doubt; inactive = no such curve, though single readings can be large; an effect the other way counts as inactive or inconclusive.
Tests used:
[1] = qHTS of pediatric cancer cell lines to identify multiple opportunities for drug repurposing: Primary screen for TC32 cells (AID 1347089); conditions: TC32 Ewing sarcoma viability, CellTiter-Glo luminescence, 48 h; series mostly up to 45.8 µM; note: nearly all actives have a fitted effect of over 60% in size
Summary of the method: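 A viability screen of TC32 cells was run over 48 h, with primary MIPE doses spanning 0.78 nM–46 µM and NPC doses 0.59 nM–46 µM. ATP luminescence (CellTiter-Glo) served as the read-out.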

[2] = qHTS of pediatric cancer cell lines to identify multiple opportunities for drug repurposing: Primary screen for DAOY cells (AID 1347090); conditions: DAOY medulloblastoma viability, CellTiter-Glo luminescence, 48 h; series mostly up to 46 µM; note: nearly all actives have a fitted effect of over 55% in size; note: potency is the fitted concentration of half-maximal effect
Summary of the method: (§1)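 Cell viability, CellTiter-Glo luminescence; 500-1,000 cells/well, 8- or 11-point titration, 48 h compound exposure at 37 degrees C, 5% CO2. Controls: DMSO neutral, bortezomib 2.3 µM final as positive.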

[3] = qHTS of pediatric cancer cell lines to identify multiple opportunities for drug repurposing: Primary screen for SK-N-MC cells (AID 1347093); conditions: SK-N-MC viability, CellTiter-Glo luminescence, 48 h; series mostly up to 46 µM; note: potency is the fitted concentration of half-maximal effect
Summary of the method: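 Metabolically active cells were quantified by ATP-dependent luminescence (CellTiter-Glo, 15 min at room temperature) following 48 h treatment. Cells had been plated at 500-1,000 per well and settled for 5 h beforehand.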

[4] = qHTS of pediatric cancer cell lines to identify multiple opportunities for drug repurposing: Primary screen for U-2 OS cells (AID 1347096); conditions: U-2 OS viability, CellTiter-Glo luminescence, 48 h; series mostly up to 46 µM; note: nearly all actives have a fitted effect of over 50% in size
Summary of the method: (§2)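 Cells (500-1,000/well) rested 5 h, then received compounds for 48 h; metabolically active cells were measured by CellTiter-Glo luminescence. Final concentrations spanned up to 46 µM (MIPE, 11-point) or 0.59 nM-46 µM (NPC, 8-point) in primary screens, 11-point in follow-ups.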

[5] = qHTS of pediatric cancer cell lines to identify multiple opportunities for drug repurposing: Primary screen for BT-37 cells (AID 1347094); conditions: BT-37 viability, CellTiter-Glo luminescence, 48 h; series mostly up to 57.3 µM; note: potency is the fitted concentration of half-maximal effect
Summary of the method: (§3)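 Cells plated at 500-1,000/well in growth medium, compounds added after 5 h. MIPE tested at 11 points (from 0.78 nM), NPC at 8 points (from 0.59 nM). CellTiter-Glo luminescence after 48 h; concentration-response curves from primary screen.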

[6] = qHTS of pediatric cancer cell lines to identify multiple opportunities for drug repurposing: Primary screen for NB-EBc1 cells (AID 1347095); conditions: NB-EBc1 neuroblastoma viability, CellTiter-Glo luminescence, 48 h; series mostly up to 46 µM; note: potency is the fitted concentration of half-maximal effect
Summary of the method: as §3

[7] = qHTS of pediatric cancer cell lines to identify multiple opportunities for drug repurposing: Primary screen for Saos-2 cells (AID 1347097); conditions: Saos-2 viability, CellTiter-Glo ATP luminescence, 48 h; series mostly up to 46 µM; note: nearly all actives have a fitted effect of over 40% in size; note: potency is the fitted concentration of half-maximal effect
Summary of the method: as §3

[8] = qHTS of pediatric cancer cell lines to identify multiple opportunities for drug repurposing: Primary screen for SK-N-SH cells (AID 1347098); conditions: SK-N-SH viability, CellTiter-Glo luminescence, 48 h; series mostly up to 57 µM; note: nearly all actives have a fitted effect of over 65% in size; note: potency is the fitted concentration of half-maximal effect
Summary of the method: as §2

[9] = qHTS of pediatric cancer cell lines to identify multiple opportunities for drug repurposing: Primary screen for A673 cells (AID 1347092); conditions: A673 Ewing sarcoma viability, CellTiter-Glo ATP luminescence, 48 h; series mostly up to 46 µM; note: nearly all actives have a fitted effect of over 45% in size; note: potency is the fitted concentration of half-maximal effect
Summary of the method: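 Titration-based qHTS on A673 cells: MIPE compounds spanned 11 points (0.78 nM to 46 µM final), NPC compounds 8 points (0.59 nM to 46 µM final). Viability after 48 h was measured by ATP luminescence.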

[10] = qHTS of pediatric cancer cell lines to identify multiple opportunities for drug repurposing: Primary screen for SJ-GBM2 cells (AID 1347091); conditions: SJ-GBM2 viability, CellTiter-Glo luminescence, 48 h; series mostly up to 46 µM
Summary of the method: as §1

Measured: Potency

C[C@]12C/C(=C/O)C(=O)C[C@@H]1CC[C@@H]1[C@@H]2CC[C@@]2(C)[C@H]1CC[C@]2(C)O
active: [3] 23.7 µM
inactive: [1] | [2] | [4]

C[C@@H]1[C@@H](CC(C[C@H]2O[C@@H]3O[C@]4(C)CC[C@@H]5[C@H](C)CC[C@@H]([C@H]2C)[C@@]35OO4)C[S+](=O)([O-])c2ccc(COC(=O)N(C)C)cc2)O[C@@H]2O[C@]3(C)CC[C@H]4[C@H](C)CC[C@@H]1[C@@]24OO3 (stereo not given in full)
active: [3] 0.372 µM | [5] 0.485 µM | [6] 0.418 µM | [7] 0.118 µM
inactive: [4]

Oc1cccc2cccnc12
inactive: [1] | [5]

CC1=C2C[C@@H]3[C@@H](CC=C4C[C@@H](O)CC[C@@]43C)[C@@H]2CC[C@]12O[C@H]1C[C@H](C)CN[C@H]1[C@H]2C
inactive: [1] | [3] | [5] | [4] | [7]

COc1ccc(Cc2nccc3cc(OC)c(OC)cc23)cc1OC
inactive: [1] | [4] | [7] | [8]

c1ccc2c(c1)OCC(C1=NCCN1)O2 (stereo not given)
inactive: [1] | [4]
active: [2] 26.6 µM | [9] 13.3 µM | [3] 18.8 µM | [7] 23.7 µM

COC[C@H]1OC(=O)c2coc3c2[C@@]1(C)C1=C(C3=O)C2CCC(=O)[C@@]2(C)C[C@H]1OC(C)=O (stereo not given in full)
inactive: [1]
active: [2] 18.7 µM | [9] 4.69 µM | [3] 1.05 µM | [6] 0.833 µM | [7] 4.69 µM

O=c1[nH]c2ccccc2n1CCCN1CCC(n2c(=O)[nH]c3cc(Cl)ccc32)CC1
not listed: [5] | [10]
inactive: all other assays above

Clc1ccc(COC(Cn2ccnc2)c2ccc(Cl)cc2Cl)cc1 (stereo not given)
active: [9] 23.5 µM
inactive: [1] | [4]

Cc1ncc(CNC(=O)N(CCCl)N=O)c(N)n1
not listed: [1] | [3] | [9]
inactive: all other assays above

CC(C)(C)CC(C)(C)c1ccc(O)cc1
active: [3] 27.3 µM | [6] 30.6 µM | [7] 30.6 µM and 21.1 µM | [8] 25 µM
inactive: [1] | [2]

COc1ccc2c(c1OC)CN1CCc3cc4c(cc3C1C2)OCO4 (stereo not given)
inactive: [1] | [2] | [6] | [4] | [7]

Cc1cc(SCc2sc(-c3ccc(C(F)(F)F)c(F)c3)nc2C)ccc1OCC(=O)O
inactive: [1] | [2] | [9] | [4]

CN1C[C@H](CNC(=O)OCc2ccccc2)C[C@@H]2c3cccc4c3c(cn4C)C[C@H]21
active: [8] 27.3 µM
inactive: [1] | [2] | [6] | [4]

— PubChem BioAssay (NCATS)
